Laboratory results as given in PubChem BioAssay (NCI).
The panel holds about 83,000 compounds, 20% with a hit somewhere; the sample as a whole holds those more often.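 Activity criterion: percent growth below 10, measured after cells in 96-well plates were exposed to a single compound concentration for 48 hours.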 Values without a mark were called inactive. The source made the active and inactive calls.

The molecules below were run on MCF7 breast (assay: NCI-60 one-dose screen, 48 h (100 = growth as untreated, 0 = no growth, -100 = all killed)). Settings: 10 µM unless noted.

Row | Structure (SMILES) | growth
1 | COC(=O)[C@@H](NC(=O)[C@@H](OC)[C@@H]1Cc2cc3cc(OC4CC(OC5CC(O)C(O)C(C)O5)C(O)C(C)O4)c(C)c(O)c3c(O)c2C(=O)[C@H]1OC1CC(OC2CC(OC3CC(C)(O)C(O)C(C)O3)C(O)C(C)O2)C(O)C(C)O1)C(C)C (some centres undefined) | 6.73% (active)
2 | Nc1c2c(c(O)c3c1=C(CO)C=N3)=NCCS2=O (centres undefined) | -50.6% (active)
3 | C=CC[n+]1c(/C=C2\Sc3ccccc3N2C)sc(-c2ccccc2)c1-c1ccccc1 | 6.39% (active)
4 | CC1(C=O)NC(=O)NC1=O (centres undefined) | 95.6%
5 | COc1cc2c3c(c1)nc(C)n3CCC2 | 99.5%
6 | COc1cc2c(Oc3ccc4[nH]c(C)cc4c3F)ncnc2cc1OCCCN1CCCC1 | 89.8%
7 | CCc1nc2cc(/C=C/C(=O)NO)c(F)cc2c(=O)n1CCc1ccccc1 | 12.3%
8 | CCc1cc2c(c3ccc(C(=O)CBr)cc13)CCCC2 | 93.1%
9 | COc1cc(F)c(F)c(Nc2ccc(I)cc2F)c1NS(=O)(=O)C1(C[C@H](O)CO)CC1 | 61.5%
10 | C=CC(=O)Nc1cc2c(Nc3ccc(F)c(Cl)c3)ncnc2cc1C#CC(C)(C)N1CCN(C)CC1 | -65.2% (active)
11 | CN1CC[C@H](c2c(O)cc(O)c3c(=O)cc(-c4ccccc4Cl)oc23)[C@H](O)C1 | 4.72% (active)
12 | COc1cc2ncnc(Nc3ccc(F)c(Cl)c3)c2cc1NC(=O)/C=C/CN1CCCCC1 | -53.7% (active)
13 | O=C(c1ccccc1)C(c1ccccc1)N1CCOCC1 (centres undefined) | 98.3%
14 | COc1ccc(CCCc2c3[n+](cc4c(OC)c(OC)ccc24)CCc2cc4c(cc2-3)OCO4)cc1 | 93.7%
15 | CCn1c(-c2nonc2N)nc2c(C#CC(C)(C)O)ncc(OC[C@H]3CCCNC3)c21 | 15.6%
16 | COc1ccc(C2CC(=O)c3c(O)c(OC)c(OC)c(OC)c3O2)cc1O (centres undefined) | 24.8%
17 | NC1(c2ccc(-c3nc4ccn5c(=O)[nH]nc5c4cc3-c3ccccc3)cc2)CCC1 | 12.2%
18 | CCc1nc(C(N)=O)c(Nc2ccc(N3CCC(N4CCN(C)CC4)CC3)c(OC)c2)nc1NC1CCOCC1 | 25.6%
19 | CC(C)(C)c1ccc(Cn2cc(CSc3nc4ccccc4s3)nn2)cc1 | 91.4%
20 | COCC(=O)NC/C=C/c1ccc2ncnc(Nc3ccc(Oc4ccc(C)nc4)c(C)c3)c2c1 | 49.1%

Row | Structure (SMILES) | growth
21 | COc1ccc(-n2c(=O)c3ccccc3n(Cc3ccc(C(=O)NO)cc3)c2=O)cc1 | 25.9%
22 | CC(=O)C(C(C)=O)C(c1ccccc1)C(C(C)=O)C(C)=O | 90.2%
23 | Cc1cc2c(F)c(Oc3ncnn4cc(OC[C@@H](C)OC(=O)[C@H](C)N)c(C)c34)ccc2[nH]1 | 39.6%
24 | O=C(Cn1cncn1)Nc1ccc(-c2nc3ccccc3s2)cc1 | 36.1%
25 | COc1ccc(-c2cc3c(C)nc(N)nc3n(C3CCC(OCCO)CC3)c2=O)cn1 (centres undefined) | 1.58% (active)
26 | COc1cc(OC)c(/C=C/S(=O)(=O)Cc2ccc(OC)c(NCC(=O)O)c2)c(OC)c1 | 13.1%
27 | C=CC(=O)N(C)[C@H]1C[C@H]2OC(C)(C1OC)n1c3ccccc3c3c4c(c5c6ccccc6n2c5c31)C(=O)NC4 (some centres undefined) | 12.5%
28 | O=C1C=CC2(NN=C(c3ccccc3)N2c2cccc(Cl)c2)c2cccc(O)c21 (centres undefined) | 62.5%
29 | COC(=O)[C@@H](OC)[C@@H]1Cc2cc3cc(OC4CC(OC5CC(O)C(O)C(C)O5)C(O)C(C)O4)c(C)c(O)c3c(O)c2C(=O)[C@H]1OC1CC(OC2CC(OC3CC(C)(O)C(O)C(C)O3)C(O)C(C)O2)C(O)C(C)O1 (some centres undefined) | 8.9% (active)
30 | O=C(O)c1ccc(Nc2ncc3c(n2)-c2ccc(Cl)cc2C(c2c(F)cccc2F)=NC3)cc1 | 49.3%
31 | CC(C)Nc1cc(-c2c[nH]c(C(=O)N[C@H](CO)c3cccc(Cl)c3)c2)c(Cl)cn1 | 27.9%
32 | CCN(CC)CCNC(=O)c1c(C)[nH]c(/C=C2\C(=O)Nc3ccc(F)cc32)c1C | 7.17% (active)
33 | COc1cccc2cc(-c3nc(C4CCC(C(=O)O)CC4)n4ncnc(N)c34)[nH]c12 (centres undefined) | 6.71% (active)
34 | O=C(c1ccc(/C=C/c2n[nH]c3ccccc23)cc1)N1CCNCC1 | 24%
35 | COc1cc(-c2nc(C(=O)NCC(=O)O)nn2-c2ccc(Cl)cc2)cc(OC)c1OC | 96.3%
36 | CC1CCC(n2cnc3c(Cl)ncnc32)O1 (centres undefined) | 90.1%
37 | N#Cc1cc2[nH]c3ccc(OC(F)(F)F)cc3c2oc1=O | 81.4%
38 | COc1ccc(-c2cnc(-c3ccc(Cl)cc3)[nH]2)cc1OC | 93.9%
39 | COc1ccc2c(CCCCC(c3ccccc3)c3ccccc3)c3[n+](cc2c1OC)CCc1cc2c(cc1-3)OCO2 | -40.6% (active)
